In the library only some 3.3% were active in any assay of this set; here they are far more common.
Vaccinia mCherry = inhibitors of vaccinia virus infection (mCherry reporter signal). Vaccinia virus mCherry reporter infection, fluorescence. Potency, µM (series often up to 36.5 µM), without a hit: at the highest dose activity change, negative = inhibition, most hits filed as inhibitors. hit rate 0.63% among 310,000. AID 720579; calls by dose curve; tested in A549 cells; note: nearly all actives have a fitted effect of over 35% in size
HCV inh = inhibitors of hepatitis C virus infection. Huh7.5.1 HCVcc-Cre infection, luciferase reporter, 44 h. hit rate 3.4% among 340,000. Potency, µM (top dose mostly 41.8 µM), inactives show top-dose activity change, negative = inhibition, actives largely listed as inhibitors; active = well fitted inhibition curve with a large enough effect; inconclusive = small, poorly fitted or top-dose-only effect, or another doubt; inactive = no such curve, though single readings can be large or run the other way
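Compounds are dispensed onto cells plated 4 h earlier at 1,000 per well, with HCVcc-Cre virus (about 0.5 moi) added next. Following 44 h of culture, luminescent signal is measured for 15 sec after 15 min with substrate at room temperature.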
Vaccinia Venus = vaccinia inhibition (Venus reporter); Potency, µM (titrated, usually from 36.5 µM), for the others: at the highest dose activity change, negative = inhibition, hits mostly inhibitors; Vaccinia virus Venus reporter expression, fluorescence; hit rate 0.46% among 330,000; calls by dose curve; tested in A549 cells; note: nearly all actives have a fitted effect of over 30% in size
Starred values were filed as active, the others as inactive; i = inactive; ? = inconclusive; . = no result shown; [ ] = remark or other dose. % is set by controls: 0 for no effect and ±100 for the full control effect; potency is the fitted concentration of half-maximal effect.

SMILES	Vaccinia mCherry	HCV inh	Vaccinia Venus
Cc1c(Cl)cccc1-c1ccc(C(=O)Nc2ccc(F)cc2)o1	0%	.	8%
CCOC(=O)c1cc2c(=O)n3ccccc3nc2n(CC(C)C)c1=NC(=O)COc1ccc(Cl)cc1	-24%	.	-17%
COc1ccc(C(=O)O/N=C(\N)Cc2ccc(Cl)cc2)cc1OC	.	32µM*	?
Cc1ccc(C)c(OCc2cc(C(=O)NC3CCN(Cc4ccccc4)CC3)no2)c1	.	6.3µM*	.
O=C(/C=C/c1c(F)cccc1Cl)Nc1ccc(S(=O)(=O)Nc2ncccn2)cc1	-15%	0%	-11%
NC(Cc1c[nH]c2ccc(OCc3ccccc3)cc12)C(=O)O (stereo not drawn)	?	13%	-5%
CCC(C)Nc1nc(-c2cccc(OC)c2O)nc2ccccc12 (stereo not drawn)	?	2.5µM*	?
CC(C)CCN1CCN(Cc2coc3ccccc3c2=O)CC1CCO (stereo not drawn)	-12%	20%	-13%
COc1ccccc1C1CN(CC(=O)N[C@H]2CCCCNC2=O)Cc2ccccc2O1 (stereo partly drawn)	-15%	.	6%
NCCCn1c(C(=O)c2cc(Cl)c(N)c(Cl)c2)c2ccc(C(F)(F)F)cc2[n+]1[O-]	-16%	-7%	?
Cc1ncc(CO)c(/C=N/NC(=S)Nc2ccc(C(C)C)cc2)c1O	-20%[7.34 µM]	11µM*	-2%[7.34 µM]
O=S(=O)(Nc1ccccc1F)c1cccc(NC(=S)NCCN2CCOCC2)c1	.	3%	.
CCCOC(=O)c1cccc(Nc2nc(CCC)cc(=O)[nH]2)c1	?	.	-26%
COC(=O)c1cc(OC)c(OC)cc1NC(=O)c1ccco1	.	6.3µM*	-18%
Cc1cnc2c(C)ccc(C)c2c1/C=C/c1ccc(N(C)C)cc1	14%	.	7%
Cc1nnc(N2CCCC(C(=O)NCCc3ccccc3)C2)c2nn(-c3ccccc3)c(C)c12 (stereo not drawn)	-11%	.	-17%
Cc1cccc(N(C)c2nc3ccc(C(=O)c4ccccc4)cc3n3c(C)nnc23)c1	-26%	.	-23%
CCOC(=O)c1cc(CC)sc1NC(=O)CCC(=O)O	.	9%	-29%
NC(=O)c1ccc(Sc2nnc(-c3cccs3)n2CC2CCCO2)c([N+](=O)[O-])c1 (stereo not drawn)	7.9µM*	1%	11µM*
COc1ccc(OCC(=O)Nc2ccc(OC)c(S(=O)(=O)N3CCCCC3)c2)cc1	?	10µM*	?
COc1ccc(N2CCN(C(=O)COC(=O)c3cnccn3)CC2)cc1	i	-2%	-16%
CNc1ncnc2c1ncn2[C@H]1C[C@H](O)[C@@H](CO)O1	-4%	.	4%
Cc1cccc(NC(=O)CSc2cccc3cccnc23)c1C	-8%	-9%	-21%
COc1ccc(S(=O)(=O)Nc2ccc3c(c2)C(=O)N([C@H](C)CO)C[C@H](C)[C@@H](CN(C)S(=O)(=O)c2ccc(F)cc2)O3)cc1	i	?	-25%
COc1ccc(Nc2nc(OC)nc(OC)n2)cc1	.	5%	.
SMILES	Vaccinia mCherry	HCV inh	Vaccinia Venus
O=C(Nc1ccc(N2CCN(C(=O)c3ccccc3)CC2)cc1)c1ccc2c(c1)OCO2	.	22µM*	.
CCn1c(NC(=O)c2cccc(Cn3cc(Cl)cn3)c2)nc2ccccc21	?	14µM*	-28%
COC(=O)C1CCN(Cc2ccc3c(c2)CN(C(=O)c2ncc(C)[nH]2)CCO3)CC1	-8%	.	6%
N#CC1(NC(=O)COC(=O)c2cc(=O)[nH]c3ccccc23)CCCCC1	i	18%	-12%
CCC(CC)NCc1ccc2c(c1)c1ccccc1n2CC	.	13µM*	.
Cc1cccc(C(=O)N2CCc3cc(CNC(=O)CCc4ccccc4)ccc32)c1	i	.	-12%
COc1ccc(N/C=C/C(=O)c2sc(-c3ccccc3)nc2C)cc1	?	10µM*	?
Cc1ccc(CNc2ncnc3cc(Cl)ccc23)o1	.	11µM*	-33%
Nc1ccc[n+](CC(=O)c2ccc(F)cc2)c1	34%	.	310%
O=C(COC(=O)c1c2ccccc2cc2ccccc12)NCC(F)(F)F	-23%	11µM*	?
O=C1Nc2ccccc2C1Cc1ccccc1 (stereo not drawn)	-3%	-1%	-1%
COc1ccccc1-c1c(C)nn2c(N3CCCCCC3)cc(C)nc12	?	13µM*	?
CCN(CC)CCn1c(=N)n(CCOc2ccccc2)c2ccccc21	.	10µM*	.
Cc1cc(C(=O)Nc2ccccc2C)n(-c2ccccc2)n1	i	18%	-3%
Cc1[nH]nc2c1C(c1ccccc1)C1=C(CC(C)(C)CC1=O)N2 (stereo not drawn)	?	19%	-18%
COc1ccc2c(c1)c(CC(=O)Nc1cccc(S(N)(=O)=O)c1)c(C)n2C(=O)c1ccc(Cl)cc1	-8%	?	-16%
CN(C)c1ccc(C=Nc2cncc3ccccc23)cc1	-13%	.	-5%
CCN1C(=O)/C(=C\c2ccco2)C(C(=O)OC)=C1C	.	13µM*	.
c1ccc2c(CN3CCOCC3)c[nH]c2c1	.	4%	.
Fc1ccc(N2CCN(c3ncnc4c3nc3n4CCCC3)CC2)cc1	?	.	-21%
O=C(COc1ccccc1)N1CCN(c2ncccn2)CC1	3%	20%	-1%
O=C(/C=C/c1ccccc1)NC(=O)c1ccccc1O	.	13%	.
Cc1ccc(NC(=O)Nc2c(C)[nH]c(=O)[nH]c2=O)cc1Cl	-17%	-17%	-4%
Cc1nc(/C(N)=N/OC(=O)c2c(-c3ccccc3Cl)noc2C)cs1	i	-13%	-19%
Cc1ccccc1N1C(N)=NC(N)=NC1(C)C	.	-5%	-29%
SMILES	Vaccinia mCherry	HCV inh	Vaccinia Venus
Cc1ccc(Nc2ncnc3nc[nH]c23)cc1	-8%	.	-21%
COc1ccc2sc(-c3ccc(N(C)C)cc3)c(C#Cc3cncn3C)c2c1	?	2.5µM*	?
COC(=O)CCCn1cc(CN2CC(N3CCCCC3)CS2(=O)=O)nn1 (stereo not drawn)	34%	.	6%
COC(=O)[C@@]1(Cc2ccccc2)[C@H]2C(=O)N(C)C(=O)[C@H]2[C@H]2CN=C(SCc3ccc(C)cc3)N21	-27%	13%	-7%
O=[N+]([O-])c1cnn(-c2nc(-c3ccco3)cc(C(F)(F)F)n2)c1	-10%	-24%	1%
Cc1ncc2c(c1CNC(=O)c1ccc3c(c1)OCO3)CCN(C(=O)c1cn3ccccc3n1)C2	-10%	.	5%
COc1ccc(CCNc2ncnc3c2oc2ccccc23)cc1OC	-21%	3.2µM*	?
COc1ccc(/C=C/C(=O)c2ccc([N+](=O)[O-])o2)cc1	?	18%	?
c1ccc(CNc2nc(N3CCOCC3)nc(N3CCOCC3)n2)cc1	-15%	?	-13%

Bioassay records (PubChem BioAssay)
